# Experimental data taken from the supplement of paper PMC13380429.
# Unmarked numbers belong to inactive results.
# System: Vero E6 infected with SARS-CoV-2
# Test: inhibition of SARS-CoV-2 cytopathic effect; higher = more antiviral protection, active = above 15
# Conditions: 48 h
SMILES,inhibition of SARS-CoV-2 cytopathic effect (1 nM) [%],inhibition of SARS-CoV-2 cytopathic effect (8.33 nM) [%],inhibition of SARS-CoV-2 cytopathic effect (100 nM),inhibition of SARS-CoV-2 cytopathic effect (833.33 nM),inhibition of SARS-CoV-2 cytopathic effect (10000 nM)
C[C@@H]1CN(CC(=O)Nc2ccc3c(c2)Cc2cccc(-c4cc(=O)cc(N5CCOCC5)o4)c2S3)C[C@H](C)O1,-2.04,0.24,2.16%,2.87%,35.7% (active)
C[C@@H](O)[C@H]1C(=O)N2C(C(=O)O)=C(S[C@@H]3CN[C@H](CNS(N)(=O)=O)C3)[C@H](C)[C@H]12 [doripenem],-0.14,0.27,-2.53%,-0.35%,0.46%
CCc1c(-c2ccccc2)c(-c2ccccc2)nn1-c1ccccc1-c1cccc(OCC(=O)O)c1,-2.24,3.84,0.2%,0.13%,-0.58%
CC(C)(C)NS(=O)(=O)c1cncc(-c2cc(F)c3nc(N)nn3c2)c1,3.23,2.61,-1.19%,0.27%,0.39%
COc1cc2nc(N3CCN(C(=O)C4CCCO4)CC3)nc(N)c2cc1OC (stereo not given) [terazosin],1.36,-0.59,-1.51%,-0.05%,1.35%
Cc1c(O)c(=O)n(-c2ccccc2)n1C [4-hydroxy-phenazone],-1.11,0.39,4.58%,-1.8%,-2.04%
COc1ccc2cc3[n+](cc2c1OC)CCc1cc2c(cc1-3)OCO2 [berberine],-11.8,-10.1,-11%,-3.86%,-3.62%
CN1CCN(c2cc3c(cc2F)c(=O)c(C(=O)O)cn3-c2ccc(F)cc2)CC1 [difloxacin],-1.68,2.12,0.47%,0.94%,1.41%
CC(C)C[C@H](NC(=O)CNC(=O)c1cc(Cl)ccc1Cl)B1OC(=O)C(CC(=O)O)(CC(=O)O)O1,-0.89,1.36,21.2% (active),34.2% (active),18.7% (active)
Cc1nc2n(c(=O)c1CCN1CCC(c3noc4cc(F)ccc34)CC1)CCCC2O (stereo not given) [paliperidone],-1.5,-3.74,-2.02%,-3.59%,-4.1%
CC[C@H](CC#N)OC(=O)N[C@@H](C)c1cccc(NC(=O)Nc2ccc(-c3cnco3)c(OC)c2)c1,0.48,4.56,0.06%,10.2%,13.2%
Cc1ccccc1NC(=N)Nc1ccccc1C [ditolylguanidine],1.39,1.77,-1.06%,-2.29%,-0.63%
O=C(O)COc1cccc(CN(Cc2ccc(-n3cccn3)cc2)S(=O)(=O)c2cccnc2)c1 [taprenepag],0.31,-1.59,-0.6%,-0.14%,0.98%
CCC(C)(Oc1ccc(C2(c3ccc(OC(C)(CC)C(=O)O)cc3)CCCCC2)cc1)C(=O)O (stereo not given) [clinofibrate],-0.17,-1.53,-1.92%,-1.83%,0.41%
C[C@@H]1O[C@@H]1P(=O)(O)O,0.82,-0.13,-0.02%,0.37%,0.09%
COc1cc2c(c(OC)c1OC)-c1ccc(OC)c(=O)cc1[C@@H](NC(C)=O)CC2 [colchicine],2.74,2.19,0.8%,-0.41%,1.35%
O=C(NC1CCNCC1)[C@@H]1CC[C@@H]2CN1C(=O)N2OS(=O)(=O)O [relebactam],0.07,1.87,1.26%,-0.84%,-1.06%
CC(C)(S)C(N)C(=O)O (stereo in doubt) [penicillamine-(racemic)],-0.3,-1.45,-0.335%,-1.03%,-0.18%
CCCC[C@H]1OC(=O)c2ccccc21 [butylphthalide],-2.11,-2.6,-0.12%,1.5%,0.31%
CCCCNc1cc(C(=O)O)cc(S(N)(=O)=O)c1Oc1ccccc1 [bumetanide],0.26,2.83,0.69%,1.71%,1.07%
CN1CCN(c2nc3ccccc3nc2Cl)CC1,-3.46,-0.96,-3.46%,0.73%,5.89%

SMILES,inhibition of SARS-CoV-2 cytopathic effect (1 nM) [%],inhibition of SARS-CoV-2 cytopathic effect (8.33 nM) [%],inhibition of SARS-CoV-2 cytopathic effect (100 nM),inhibition of SARS-CoV-2 cytopathic effect (833.33 nM),inhibition of SARS-CoV-2 cytopathic effect (10000 nM)
CC1(C)CCC[C@]2(C)[C@H]3CC(=O)O[C@]3(C)CC[C@@H]12 [Sclareolide (Norambreinolide)],-2.36,3.53,6.06%,2.01%,1.5%
O=C(O)C[C@H]1CC[C@H](c2ccc(-c3ccc(Nc4ccc(C(F)(F)F)nc4)cn3)cc2)CC1,-1.27,0.84,-0.93%,-2.65%,1.98%
N=C(N)NCCC[C@H](NC(=O)c1sccc1NS(=O)(=O)c1cccc2nsnc12)C(=O)O,-1.17,0.96,1.72%,0.4%,1.98%
O=C1[C@@H]2[C@H]3CC[C@H](C3)[C@@H]2C(=O)N1CCCCN1CCN(c2ncccn2)CC1 [tandospirone],2.41,0.1,-0.17%,1.06%,0.15%
CCn1c(=O)[nH]c2cc(Cl)c(Cl)cc21,0.36,1.8,0.73%,-2.68%,-2.08%
O=C(O)c1nn(Cc2ccc(Cl)cc2Cl)c2ccccc12 [lonidamine],-0.69,0.67,0.81%,1.31%,-0.94%
O=C1NS(=O)(=O)c2ccccc21 [saccharin],0.13,-1.09,0.17%,-0.12%,-2.82%
CCCCC#Cc1nc(NC)c2ncn([C@@H]3O[C@H](CO)[C@@H](O)[C@H]3O)c2n1,-0.9,-1.35,0.37%,-1.59%,-0.62%
CC(=O)N[C@@H](CS)C(=O)O [acetylcysteine],1.87,1.77,3.98%,1.93%,3.74%
CCN(CC)CCOc1ccc(/C(=C(\Cl)c2ccccc2)c2ccccc2)cc1 [clomifene],0.1,1.97,2.27%,3.88%,21.1% (active)
CCOC(N)=O [urethane],-3.1,-4.31,-0.41%,-2.2%,1.53%
N=C(N)SCCc1c[nH]cn1 [imetit],-0.58,-0.44,-2.84%,-2.2%,-1.05%
O=c1c(-c2ccc(O)cc2)coc2c([C@@H]3O[C@H](CO)[C@@H](O)[C@H](O)[C@H]3O)c(O)ccc12 [kakonein],-2.72,-3.42,-3.81%,-5.79%,-6.74%
N[C@H]1CC[C@H](N[C@@H]2C[C@H]2c2ccccc2)CC1,-0.96,2.24,1.16%,1.11%,1.79%
C1Cc2[nH]nc(-c3nn[nH]n3)c2C1,-1.32,-1.1,-1.82%,-3.19%,2.43%
CC1(C)CN(C(=O)c2ccc(-c3cccc4nc(NC(=O)C5CC5)nn34)cc2)C1 [solcitinib],0.35,1.82,2.28%,4.05%,4.4%
CN1C(CSCC(F)(F)F)Nc2cc(Cl)c(S(N)(=O)=O)cc2S1(=O)=O (stereo not given) [polythiazide],-0.4,0.91,3.31%,-0.95%,-1.62%
NC(N)=Nc1nc(CSCC/C(N)=N/S(N)(=O)=O)cs1 [Famotidine],1.28,0.44,-0.39%,-0.03%,-0.45%
Cc1cnc(-c2ccccc2C(C)C)nc1NCc1ccc(-n2ccnn2)cc1,-3.33,-2.94,-0.44%,0.3%,1.03%
c1cc(CN2CCCCC2)cc(OCCCNc2nc3ccccc3s2)c1 [zolantidine],0.78,3.51,1.37%,4.09%,4.6%
